# PubChem BioAssay
# Activity calls are given as the source filed them. Unless noted, no rule for the calls is given here.
# Key:
# [1] = compounds binding Alexa647 anti-His antibody – biochemical, small-molecule microarray, 635 nm fluorescence, artefact control for SMM control protein annotation, primary screen (AID 1128); conditions: higher = more signal;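 also: score merges feature fluorescence with signal-to-noise for each printed compound spot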
# [2] = test system: Human papillomavirus type 1a E7 protein (residues 1-88); assay: HPV1a E7 small-molecule binders, primary screen, biochemical, small-molecule microarray, residues 1-88, 635 nm (AID 1129); conditions: small-molecule microarray binding, fluorescence 635 nm; higher = more signal
# [3] = molecular target: Focal adhesion kinase 1 (Homo sapiens) (UniProt Q05397); assay: PTK2 protein binding on printed compound slides – biochemical, small-molecule microarray, 635/667 nm fluorescence, BSA, DTT, primary screen (AID 1130); conditions: 635 nm fluorescence, higher = more signal;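 also: composite of spot emission at 667 nm and signal to noise over triplicate slides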
# [4] = test system: Fibrinogen (Alexa647-labelled); assay: Alexa647-fibrinogen binding to printed small molecules – biochemical, small-molecule microarray, 635/667 nm fluorescence, artefact control for SMM control-protein annotation, profiling panel (AID 1131); conditions: fibrinogen-A647 binding fluorescence, higher = more signal;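 also: z-score merges 667 nm fluorescence with per-spot signal-to-noise over triplicate slides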
# [5] = molecular target: Follistatin (Homo sapiens) (UniProt P19883); assay: FST protein binding to printed compounds – biochemical, small-molecule microarray, 635/667 nm fluorescence, primary screen (AID 1132); conditions: 635 nm fluorescence, higher = more signal
# [6] = molecular target: Fibroblast growth factor 2 (Homo sapiens) (UniProt P09038); assay: basic fibroblast growth factor binding to printed compounds – biochemical, small-molecule microarray, 635/667 nm fluorescence, primary screen (AID 1133); conditions: FGF2, fluorescence 635/667, higher = more signal
# [7] = JC-1 mitochondrial potential readout, lung cancer cells – cell-based, A549, JC-1 fluorescence, basal, 24 h, 100 nL, profiling panel (AID 1138); conditions: higher = more signal;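 also: A549 lung adenocarcinoma cells under basal conditions with no added stimulus; test concentration not given here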
# [8] = test system: Lefty1; assay: Lefty1 protein binding to printed compounds – biochemical, small-molecule microarray, 635/667 nm fluorescence, primary screen (AID 1139); conditions: fluorescence 635/667, higher = more signal
# [9] = test system: wheat germ agglutinin (Triticum aestivum), Alexa647-labelled; assay: Alexa647-WGA lectin binding to printed small molecules – biochemical, small-molecule microarray, 635/667 nm fluorescence, artefact control for SMM control-protein annotation, profiling panel (AID 1140); conditions: WGA-A647 binding, 635 nm fluorescence, higher = more signal;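 also: score merges 667 nm feature emission with signal to noise over triplicate slides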
# [10] = molecular target: Luciferin 4-monooxygenase (Photinus pyralis) (UniProt P08659); assay: inhibition of purified Photinus pyralis luciferase – biochemical, luminescence, purified enzyme, 2006 set, primary screen (AID 1141); conditions: purified firefly luciferase, SteadyGlo luminescence, 30 min; higher = more signal, called active from +8 up or from −8 down;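 also: cell-free assay with purified firefly luciferase at 100 ng per well in PBS; test concentration not given here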
# [11] = test system: Wnt5a (protein binding on small-molecule microarray); assay: small molecules binding Wnt5a protein – biophysical, small-molecule microarray, 635/667 nm fluorescence, primary screen (AID 1142); conditions: 635 nm fluorescence, higher = more signal;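 also: fluorescence read at 667 nm with signal to noise per printed feature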
# [12] = ATP-based viability of Huh7 replicon cells – cell-based, CellTiter-Glo luminescence, basal, 48 h, cytotoxicity control for HCV replication inhibitor project, primary screen (AID 1143); conditions: higher = more signal, called active from +8 up or from −8 down;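 also: Huh7 hepatoma cells carrying a hepatitis C replication reporter with no stimulus; test concentration not given here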
# [13] = Pseudomonas biofilm growth suppression – PAO1 strain, BacTiter-Glo luminescence, LB-PBS, primary screen (AID 1144); conditions: P. aeruginosa PAO1 biofilm, 12 h, higher = more signal
# [14] = basal CRE-LacZ reporter activity in PC12 – cell-based, unstimulated, primary screen (AID 1145); conditions: no forskolin, luminescence, 4.5 h, higher = more signal, called active from +8 up or from −8 down
# [15] = forskolin-driven CRE-LacZ activity in PC12 – cell-based, CRE-LacZ reporter, forskolin-stimulated, primary screen (AID 1146); conditions: luminescence, 4.5 h, higher = more signal, called active from +8 up or from −8 down;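 also: PC12 cells with 6xCRE LacZ reporter stimulated by forskolin 10 µM; beta-galactosidase reporter signal reflecting CREB driven transcription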
# [16] = molecular target: Streptavidin (Streptomyces avidinii) (UniProt P22629); assay: compounds binding control protein streptavidin – biophysical, small-molecule microarray, 635/667 nm fluorescence, artefact control for SMM compound annotation, primary screen (AID 1147); conditions: higher = more signal;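 also: signal reflects streptavidin binding to arrayed compounds as a control protein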
# [17] = probe aInhba binding on compound microarray – biochemical, small-molecule microarray, 635/667 nm fluorescence, primary screen (AID 1148); conditions: higher = more signal;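 also: score merges 667nm spot fluorescence with signal-to-noise for antibody binding to printed compounds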
# [18] = molecular target: Torsin-1A (Homo sapiens) (UniProt O14656); assay: TOR1A wild-type binding on microarray – cell lysate, small-molecule microarray, lysate, 635/667 nm, primary screen (AID 1149); conditions: COS7 hTOR1A-WT lysate, 635 nm fluorescence, higher = more signal
# [19] = molecular target: Torsin-1A (Homo sapiens) (UniProt O14656); assay: torsin A mutant lysate binding on microarrays – cell lysate, small-molecule microarray, COS7 lysate, 635/667 nm fluorescence, primary screen (AID 1150); conditions: COS7 hTOR1A mutant lysate, 635 nm fluorescence, higher = more signal;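 also: score pools 667 nm emission and signal to noise measuring lysate protein binding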
# [20] = test system: Sonic hedgehog protein (Shh); assay: Sonic hedgehog microarray binding compounds – biochemical, small-molecule microarray, 635/667 nm fluorescence, primary screen (AID 1151); conditions: 635 nm fluorescence, higher = more signal;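 also: Shh protein binding to compounds spotted on small-molecule microarray slides; score combines spot fluorescence intensity with signal-to-noise across triplicate slides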
# Chain of Torsin-1A (Homo sapiens) (O14656 whole entry, looked up): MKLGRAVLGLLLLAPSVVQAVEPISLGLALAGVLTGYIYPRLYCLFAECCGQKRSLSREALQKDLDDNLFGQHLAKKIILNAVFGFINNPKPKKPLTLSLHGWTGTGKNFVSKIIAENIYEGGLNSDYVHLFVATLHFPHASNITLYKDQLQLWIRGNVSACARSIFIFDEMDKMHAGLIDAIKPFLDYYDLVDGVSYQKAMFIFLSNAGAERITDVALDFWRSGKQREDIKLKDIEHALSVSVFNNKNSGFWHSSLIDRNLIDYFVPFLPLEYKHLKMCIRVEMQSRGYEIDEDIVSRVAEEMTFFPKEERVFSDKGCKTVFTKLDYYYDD
# Chain of Luciferin 4-monooxygenase (Photinus pyralis) (P08659 whole entry, looked up): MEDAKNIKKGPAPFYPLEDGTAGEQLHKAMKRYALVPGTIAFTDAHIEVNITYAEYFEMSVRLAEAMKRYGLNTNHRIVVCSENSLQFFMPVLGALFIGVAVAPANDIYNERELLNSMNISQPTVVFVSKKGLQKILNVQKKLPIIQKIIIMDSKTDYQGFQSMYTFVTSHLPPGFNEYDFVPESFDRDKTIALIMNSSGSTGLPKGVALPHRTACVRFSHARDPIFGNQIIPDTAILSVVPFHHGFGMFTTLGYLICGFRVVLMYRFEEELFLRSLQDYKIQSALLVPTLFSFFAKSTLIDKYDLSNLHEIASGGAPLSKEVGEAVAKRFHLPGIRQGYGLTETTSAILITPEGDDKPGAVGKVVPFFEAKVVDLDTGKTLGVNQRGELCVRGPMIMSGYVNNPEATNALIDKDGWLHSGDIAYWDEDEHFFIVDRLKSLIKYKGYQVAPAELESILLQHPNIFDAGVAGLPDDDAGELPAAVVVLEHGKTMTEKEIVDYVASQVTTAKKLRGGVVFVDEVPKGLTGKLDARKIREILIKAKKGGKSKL
# Chain of Focal adhesion kinase 1 (Homo sapiens) (Q05397 whole entry, looked up): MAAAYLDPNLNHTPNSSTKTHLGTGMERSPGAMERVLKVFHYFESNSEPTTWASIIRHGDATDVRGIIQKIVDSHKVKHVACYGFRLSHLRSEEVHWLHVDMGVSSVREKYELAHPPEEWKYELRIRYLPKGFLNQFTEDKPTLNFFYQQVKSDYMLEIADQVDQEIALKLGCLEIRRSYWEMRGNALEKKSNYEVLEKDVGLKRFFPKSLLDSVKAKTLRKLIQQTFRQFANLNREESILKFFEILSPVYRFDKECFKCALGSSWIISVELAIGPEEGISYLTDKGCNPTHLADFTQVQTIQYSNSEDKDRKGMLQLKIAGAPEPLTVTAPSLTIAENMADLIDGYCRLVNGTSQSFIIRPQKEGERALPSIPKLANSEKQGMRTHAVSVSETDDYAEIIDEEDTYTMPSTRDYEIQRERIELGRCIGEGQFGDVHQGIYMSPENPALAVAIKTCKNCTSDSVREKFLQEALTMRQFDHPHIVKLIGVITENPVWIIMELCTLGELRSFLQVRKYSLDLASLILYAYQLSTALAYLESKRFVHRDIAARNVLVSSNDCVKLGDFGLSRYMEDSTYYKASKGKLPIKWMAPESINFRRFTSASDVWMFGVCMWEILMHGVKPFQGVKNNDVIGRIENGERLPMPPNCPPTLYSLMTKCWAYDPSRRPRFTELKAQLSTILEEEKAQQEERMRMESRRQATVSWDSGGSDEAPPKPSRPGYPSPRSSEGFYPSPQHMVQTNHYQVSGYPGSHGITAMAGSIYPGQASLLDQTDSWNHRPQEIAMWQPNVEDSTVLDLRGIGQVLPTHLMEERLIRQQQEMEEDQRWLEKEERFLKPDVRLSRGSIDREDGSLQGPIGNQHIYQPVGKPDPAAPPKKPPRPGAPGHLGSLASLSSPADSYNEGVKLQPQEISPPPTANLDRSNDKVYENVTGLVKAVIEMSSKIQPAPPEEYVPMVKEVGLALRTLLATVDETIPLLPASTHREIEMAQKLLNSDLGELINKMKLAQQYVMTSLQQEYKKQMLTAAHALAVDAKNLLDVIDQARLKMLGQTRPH
# Chain of Follistatin (Homo sapiens) (P19883 whole entry, looked up): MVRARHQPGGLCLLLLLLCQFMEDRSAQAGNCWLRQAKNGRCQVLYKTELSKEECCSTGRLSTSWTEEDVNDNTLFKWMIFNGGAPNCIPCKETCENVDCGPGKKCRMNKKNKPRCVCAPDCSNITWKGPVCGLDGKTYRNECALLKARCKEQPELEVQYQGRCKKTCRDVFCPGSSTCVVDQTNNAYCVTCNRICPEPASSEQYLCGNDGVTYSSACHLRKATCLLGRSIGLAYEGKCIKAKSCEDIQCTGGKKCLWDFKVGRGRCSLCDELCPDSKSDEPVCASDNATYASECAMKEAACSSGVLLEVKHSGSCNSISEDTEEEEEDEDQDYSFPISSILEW
# Chain of Fibroblast growth factor 2 (Homo sapiens) (P09038 whole entry, looked up): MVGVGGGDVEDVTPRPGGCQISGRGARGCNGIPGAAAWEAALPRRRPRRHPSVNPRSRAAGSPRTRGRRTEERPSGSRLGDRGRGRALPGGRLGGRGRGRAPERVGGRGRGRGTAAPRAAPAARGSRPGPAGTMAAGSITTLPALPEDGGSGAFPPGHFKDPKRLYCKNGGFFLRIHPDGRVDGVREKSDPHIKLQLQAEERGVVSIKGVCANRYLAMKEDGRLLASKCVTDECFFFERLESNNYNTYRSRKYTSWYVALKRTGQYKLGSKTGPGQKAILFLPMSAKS
# Chain of Streptavidin (Streptomyces avidinii) (P22629 whole entry, looked up): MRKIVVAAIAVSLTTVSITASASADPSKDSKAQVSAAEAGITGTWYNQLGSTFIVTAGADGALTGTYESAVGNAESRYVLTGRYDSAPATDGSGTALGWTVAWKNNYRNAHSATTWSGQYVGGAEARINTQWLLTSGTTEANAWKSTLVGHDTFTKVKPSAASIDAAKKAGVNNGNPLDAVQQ
SMILES,composite z-score [1],composite z-score [2],composite z-score [3],composite z-score [4],composite z-score [5],composite z-score [6],z-score [7],composite z-score [8],composite z-score [9],z-score [10],composite z-score [11],z-score [12],z-score [13],z-score [14],z-score [15],composite z-score [16],composite z-score [17],composite z-score [18],composite z-score [19],composite z-score [20]
C[C@@H]1C=CCC(=O)OC[C@H](C)C(=O)N[C@@H](C)C(=O)OC1,-0.181,-0.479,1.32,-0.096,0.302,1.09,-0.944,0.921,-0.323,1.04 (inactive),0.268,-0.568 (inactive),-0.298 (inactive),-0.887 (inactive),-0.24 (inactive),0.34,-0.0044,1.51,0.527,1.3
COC(=O)[C@H](C)NC(=O)CCC1CC(OC(=O)NCCc2ccc(F)cc2)CC2(CCCC(COC(=O)NCCc3ccc(Cl)cc3)O2)O1 (stereo not given in full),0.225,0.966,0.167,0.873,0.646,1.05,0.994,1.25,0.766,0.0182 (inactive),0.606,-0.195 (inactive),-0.739 (inactive),-0.0732 (inactive),-0.195 (inactive),1.07,-0.0937,2.31,-0.177,1.31
C=CCN1C(=O)[C@]2(O[C@H](CCn3cc(CCO)nn3)[C@@H]([Si](C)(C)c3ccc(OC)cc3)[C@@H]2C)c2cc(N3CCOC3=O)ccc21,0.766,1.2,0.469,0.338,-0.293,-0.0054,0.982,0.0269,0.574,-1.8 (inactive),-0.246,-4.23 (inactive),-0.771 (inactive),7.08 (inactive),0.144 (inactive),1.32,-0.253,0.419,0.855,0.6
CCc1cc2c(nc1CC)CCN(CCC(C)=NOC(C)CN1CCCc3nc(C)c(C)cc31)C2 (stereo not given),-0.295,0.973,0.63,0.398,1.31,0.631,1.2,1.29,0.467,0.62 (inactive),0.56,-0.0844 (inactive),-0.129 (inactive),1.14 (inactive),0.534 (inactive),0.854,0.341,1.31,0.748,1.35
CCN1C(=O)[C@H]2[C@H]3[C@H](O)[C@H](O)CC(=NOCc4ccccc4)[C@@H]3CC[C@H]2C1=O,0.119,0.65,-0.0096,0.306,0.276,0.232,1.89,0.538,0.0953,-1.23 (inactive),-0.0713,-0.672 (inactive),0.855 (inactive),1.42 (inactive),0.479 (inactive),-0.0346,-0.0575,0.962,0.236,0.531
Cn1cccc1C(O)C1C=CC2C(=O)NC(=O)C2N1Nc1ccccn1 (stereo not given),0.195,-0.789,-0.35,-0.0084,0.776,0.126,-1.96,0.097,1.03,-1.41 (inactive),0.0956,-3.04 (inactive),0.465 (inactive),-0.326 (inactive),0.583 (inactive),0.126,-0.231,0.3,0.197,0.64
COc1ccc(O[C@H]2C=C[C@@H](c3ccccc3)O[C@@H]2CON=C[C@@H](C)[C@H](OCc2ccccc2)C(C)C)cc1,0.901,-1.26,-0.302,-1.41,-0.675,-0.76,1.96,-0.214,0.12,0.0017 (inactive),-0.426,-0.149 (inactive),0.531 (inactive),-0.971 (inactive),0.367 (inactive),-0.567,-0.21,-1.53,-0.91,-0.071
CC(=O)OC[C@H]1O[C@H](C#CCCCc2ccccc2)C=C[C@@H]1OC(C)=O,0.451,0.242,0.126,0.735,0.47,0.83,-0.264,0.696,0.353,-1.65 (inactive),0.18,-2.33 (inactive),0.952 (inactive),0.106 (inactive),1.28 (inactive),-0.111,0.322,-0.0078,0.0804,1.19
C#CCCCON=C1C[C@@H](O)[C@@H](O)[C@@H]2[C@@H]3C(=O)N(Cc4ccccc4)C(=O)[C@@H]3CC[C@H]12,0.0056,0.126,0.256,-0.307,0.592,0.171,-0.732,0.582,0.253,0.883 (inactive),0.203,-3.22 (inactive),-1.13 (inactive),0.793 (inactive),-0.645 (inactive),0.0194,-0.209,0.289,-0.0292,0.985
CO[C@H]1COC(=O)[C@@H]2CCCN2C(=O)CC=C[C@@H](C)[C@H](OC)COC(=O)CC=C[C@@H]1C,-0.287,-0.52,-0.0405,-0.624,1.36,1.21,1.59,1.62,-0.705,-1.87 (inactive),0.191,-1.32 (inactive),-1.11 (inactive),2.42 (inactive),0.104 (inactive),-0.689,-0.0858,1.49,1.27,1.98
